Inconclusive results are not listed. Activity calls are given as the source filed them. Calls come from the whole dose curve; as a rule, active = well fitted inhibition curve with a large enough effect; inconclusive = small, poorly fitted or top-dose-only effect; inactive = no such curve, though single readings can be large or run the other way.
Potency is the fitted concentration of half-maximal effect.

The nature of this test: qHTS Screen of the MIPE 4.0 Collection Against Ewings Sarcoma (TC71) (AID 1259253). Note: nearly all actives have a fitted effect of over 40% in size. The following applies: TC71 Ewing sarcoma viability, CellTiter-Glo, 48 h; series mostly up to 45.8 µM. In outline:
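Measured: ATP luminescence (CellTiter-Glo) 10 min after reagent addition, following 48 h drug treatment. Relative luciferase units converted to percent activity, with no-cell wells as full and DMSO wells as zero inhibition.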
For the compound `CCCCc1ccc(NS(=O)(=O)c2ccc(C)c(C(=O)N3CCN(c4cccc(C)c4C)CC3)c2)cc1`, the Potency was 20.9 µM (active).

As for `Cc1cccc2c1CC[C@H](CN1CCC(c3c(Cl)cccc3Cl)CC1)C[C@@H]2O`, the Potency was 5.9 µM (active). For `CC[C@]1(O)C[C@H]2CN(CCC3=c4ccccc4=N[C]3[C@@](C(=O)OC)(c3cc4c(cc3OC)N(C)[C@H]3[C@@](O)(C(N)=O)[C@H](O)[C@]5(CC)C=CCN6CC[C@]43[C@@H]65)C2)C1`, the Potency was 0.0264 µM (active). To `O=c1[nH]c(=O)n([C@H]2C[C@@H](O)[C@@H](CO)O2)cc1I` belongs 5.9 µM (active). Turning to `O=C(Nc1ccc(OC(F)(F)F)cc1)c1sccc1NCc1ccnc2ccccc12`, the Potency was 16.6 µM (active).

Take `CC(C)C[C@@H](C(=O)N[C@H](C(=O)OC1CCCC1)c1ccccc1)[C@H](O)C(=O)NO`: the Potency is 18.7 µM (active). Regarding `CC(=O)OCC(=O)[C@@]1(O)CC[C@H]2[C@@H]3CCC4=CC(=O)C=C[C@]4(C)[C@@H]3[C@@H](O)C[C@@]21C`, the Potency was 9.35 µM (active). To `CCOC(=O)c1c(CSc2ccccc2)n(C)c2cc(Br)c(O)c(CN(C)C)c12` belongs 16.6 µM (active).

Turning to `CC(=O)NCCC(=O)N[C@@H](CCC(N)=O)C(=O)N[C@@H](CO)C(=O)N[C@@H](CCC(N)=O)C(=O)N[C@@H](CCC(N)=O)C(=O)N[C@H](C(=O)N[C@@H](Cc1ccccc1)C(=O)N[C@]1(C)CCCCCCC=CCCC[C@@](C)(C(=O)N[C@@H](CCC(N)=O)C(=O)N[C@@H](CC(N)=O)C(N)=O)NC(=O)[C@H](CC(C)C)NC(=O)[C@H](CC(C)C)NC(=O)[C@@H](CCCNC(=N)N)NC(=O)[C@H](Cc2c[nH]c3ccccc23)NC(=O)[C@H](CC(C)C)NC(=O)[C@H](CC(N)=O)NC1=O)[C@H](C)O`, the Potency was 20.9 µM (active).
